# In PubChem BioAssay AID1159580 (chemical genetic matrix, 2015):
# In all, about 5,500 compounds went through this assay and about 2,000 (36%) were called active. Not shown: some 18% with an inconclusive outcome. This is one part of the list. Values without a mark were called inactive. Cut-off read from the data, not from the text of the source: active = normalized growth mostly below about 0.91 (no sharp cut-off); inconclusive = no clear call, values can overlap the other calls; inactive = mostly above about 0.92.
# Assay: chemical genetic growth profiling, strain panel (AID 1159580);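 note: tested at 20 µM; growth read once vehicle control cultures reached saturation at 30 °C; 1 = growth at the plate median or of vehicle wells; lower values mean less growth of the strain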
# Details: S. cerevisiae deletion strains, growth OD
# [1] = locus YAL040C, strain CLN3, hits give low values
# [2] = locus YDR363W, strain ESC2, hits give low values
# [3] = locus YER002W, strain NOP16, hits give low values
# [4] = locus YJR075W, strain HOC1, hits give low values
# [5] = locus YMR307W, strain GAS1, hits give low values
# [6] = locus YNL153C, strain GIM3, hits give low values
# [7] = locus YNL175C, strain NOP13, hits give low values
# [8] = locus YNL197C, strain WHI3, hits give low values
# [9] = locus YNL224C, strain SQS1, hits give low values
# [10] = locus YOR083W, strain WHI5 (second series), hits give low values
smiles,measurement,setting,value
COc1ccccc1OCC(O)CN1CCN(CC(=O)Nc2c(C)cccc2C)CC1 (stereo unspecified),normalized growth,"locus YAL013W, strain DEP1, hits give low values",0.996
same,normalized growth,"locus YAL021C, strain ccr4, hits give low values",0.991
same,normalized growth,"locus YAL026C, strain drs2, hits give low values",1.03
same,normalized growth,"locus YAL030W, strain snc1, hits give low values",1.01
same,normalized growth,[1],1
same,normalized growth,"locus YBL061C, strain skt5, hits give low values",1.02
same,normalized growth,"locus YBR009C, strain hhf1, hits give low values",0.986
same,normalized growth,"locus YBR023C, strain chs3, hits give low values",1.03
same,normalized growth,"locus YBR171W, strain sec66, hits give low values",1.02
same,normalized growth,"locus YBR231C, strain swc5, hits give low values",0.991
same,normalized growth,"locus YBR279W, strain paf1, hits give low values",1.02
same,normalized growth,"locus YCL011C, strain gbp2, hits give low values",1.01
same,normalized growth,"locus YCL016C, strain dcc1, hits give low values",1.04
same,normalized growth,"locus YCL061C, strain MRC1 (second series), hits give low values",1
same,normalized growth,"locus YCL061C, strain MRC1, hits give low values",0.993
same,normalized growth,"locus YCL069W, strain vba3, hits give low values",1.02
same,normalized growth,"locus YCR088W, strain abp1, hits give low values",1.02
same,normalized growth,"locus YDL005C, strain med2, hits give low values",1
same,normalized growth,"locus YDL040C, strain nat1, hits give low values",1
same,normalized growth,"locus YDR001C, strain nth1, hits give low values",1
same,normalized growth,"locus YDR069C, strain doa4, hits give low values",0.991
same,normalized growth,"locus YDR137W, strain rgp1, hits give low values",1.06
same,normalized growth,"locus YDR159W, strain sac3, hits give low values",0.912
same,normalized growth,"locus YDR195W, strain ref2",0.993
same,normalized growth,"locus YDR297W, strain sur2, hits give low values",1
same,normalized growth,"locus YDR334W, strain swr1, hits give low values",1
same,normalized growth,"locus YDR335W, strain msn5, hits give low values",1.01
same,normalized growth,[2],0.998
same,normalized growth,"locus YDR392W, strain spt3, hits give low values",0.942
same,normalized growth,"locus YEL003W, strain gim4, hits give low values",0.976
same,normalized growth,"locus YEL037C, strain rad23, hits give low values",1.01
same,normalized growth,"locus YEL061C, strain CIN8 (second series), hits give low values",0.997
same,normalized growth,[3],0.993
same,normalized growth,"locus YER015W, strain faa2, hits give low values",1.01
same,normalized growth,"locus YER016W, strain bim1, hits give low values",1.03
same,normalized growth,"locus YER111C, strain swi4, hits give low values",1.02
same,normalized growth,"locus YER155C, strain BEM2 (second series), hits give low values",0.957
same,normalized growth,"locus YFR010W, strain ubp6, hits give low values",0.97
same,normalized growth,"locus YGL167C, strain pmr1, hits give low values",0.989
same,normalized growth,"locus YGL173C, strain kem1, hits give low values",0.987
same,normalized growth,"locus YGL227W, strain vid30, hits give low values",1.02
same,normalized growth,"locus YGL240W, strain doc1, hits give low values",0.987
same,normalized growth,"locus YGL253W, strain hxk2, hits give low values",1.06
same,normalized growth,"locus YHR013C, strain ard1, hits give low values",1.03
same,normalized growth,"locus YHR027C, strain rpn1, hits give low values",0.988
same,normalized growth,"locus YHR030C, strain SLT2, hits give low values",1.06
same,normalized growth,"locus YHR079C, strain IRE1, hits give low values",1.05
same,normalized growth,"locus YHR142W, strain chs7, hits give low values",1.02
same,normalized growth,"locus YJL092W, strain hpr5, hits give low values",1
same,normalized growth,"locus YJL095W, strain BCK1 (second series), hits give low values",1.02
same,normalized growth,"locus YJL095W, strain BCK1, hits give low values",1.02
same,normalized growth,"locus YJL115W, strain asf1, hits give low values",1
same,normalized growth,"locus YJL129C, strain trk1, hits give low values",1.03
same,normalized growth,"locus YJL154C, strain vps35, hits give low values",1
same,normalized growth,"locus YJL164C, strain tpk1, hits give low values",0.979
same,normalized growth,"locus YJL166W, strain qcr8, hits give low values",0.997
same,normalized growth,"locus YJR066W, strain TOR1, hits give low values",0.977
same,normalized growth,[4],1
same,normalized growth,"locus YKL160W, strain elf1, hits give low values",1.01
same,normalized growth,"locus YKR026C, strain gcn3, hits give low values",1
same,normalized growth,"locus YKR091W, strain srl3, hits give low values",1
same,normalized growth,"locus YLL001W, strain dnm1, hits give low values",0.964
same,normalized growth,"locus YLL026W, hits give low values",1.01
same,normalized growth,"locus YLL041C, strain sdh2, hits give low values",1.02
same,normalized growth,"locus YLR027C, strain aat2, hits give low values",1
same,normalized growth,"locus YLR113W, strain HOG1, hits give low values",0.982
same,normalized growth,"locus YLR221C, strain rsa3, hits give low values",0.972
same,normalized growth,"locus YLR258W, strain gsy2, hits give low values",1.03
same,normalized growth,"locus YLR262C, strain YPT6 (second series), hits give low values",1.02
same,normalized growth,"locus YLR320W, strain mms22, hits give low values",0.937
same,normalized growth,"locus YLR342W, strain FKS1, hits give low values",1.02
same,normalized growth,"locus YLR357W, strain rsc2, hits give low values",0.99
same,normalized growth,"locus YLR370C, strain arc18, hits give low values",1.01
same,normalized growth,"locus YLR384C, strain iki3, hits give low values",0.997
same,normalized growth,"locus YML120C, strain ndi1, hits give low values",0.976
same,normalized growth,"locus YMR058W, strain fet3, hits give low values",1.01
same,normalized growth,"locus YMR125W, strain sto1, hits give low values",1.01
same,normalized growth,"locus YMR129W, hits give low values",0.988
same,normalized growth,"locus YMR205C, strain PFK2, hits give low values",1
same,normalized growth,"locus YMR231W, strain pep5, hits give low values",1
same,normalized growth,[5],1.02
same,normalized growth,"locus YNL071W, strain lat1, hits give low values",1
same,normalized growth,[6],1.06
same,normalized growth,[7],1.01
same,normalized growth,"locus YNL183C, strain NPR1, hits give low values",0.963
same,normalized growth,[8],1.01
same,normalized growth,"locus YNL209W, strain ssb2, hits give low values",1.02
same,normalized growth,[9],1.01
same,normalized growth,"locus YNL248C, strain rpa49, hits give low values",1.07
same,normalized growth,"locus YNL322C, strain KRE1 (second series), hits give low values",1.02
same,normalized growth,"locus YNR049C, strain mso1, hits give low values",1
same,normalized growth,"locus YOR001W, strain rrp6, hits give low values",0.924
same,normalized growth,"locus YOR070C, strain gyp1, hits give low values",1.01
same,normalized growth,"locus YOR080W, strain dia2, hits give low values",1.01
same,normalized growth,[10],1.02
same,normalized growth,"locus YOR083W, strain WHI5, hits give low values",0.974
same,normalized growth,"locus YOR106W, strain vam3, hits give low values",1.04
same,normalized growth,"locus YOR231W, strain MKK1, hits give low values",1.01
same,normalized growth,"locus YOR265W, strain rbl2, hits give low values",0.98
same,normalized growth,"locus YOR270C, strain vph1, hits give low values",0.991
same,normalized growth,"locus YOR290C, strain snf2, hits give low values",1.06
same,normalized growth,"locus YPL051W, strain arl3, hits give low values",1.04
same,normalized growth,"locus YPL078C, strain atp4, hits give low values",1.07
same,normalized growth,"locus YPL106C, strain sse1, hits give low values",1.1
same,normalized growth,"locus YPL240C, strain hsp82, hits give low values",1
same,normalized growth,"locus YPL241C, strain CIN2, hits give low values",1.01
same,normalized growth,"locus YPL256C, strain CLN2, hits give low values",1.05
N.N.N.N.N.N.N.N.N.N.N.N.N.N.O.O.[Ru+4].[Ru+5].[Ru+5],normalized growth,[1],0.206 (active)
same,normalized growth,[2],0.323 (active)
same,normalized growth,[3],0.155 (active)
same,normalized growth,"locus YGR078C, strain PAC10, hits give low values",0.158 (active)
same,normalized growth,"locus YGR229C, strain SMI1, hits give low values",0.151 (active)
same,normalized growth,[4],0.115 (active)
same,normalized growth,"locus YMR263W, strain SAP30, hits give low values",0.993
same,normalized growth,[5],0.218 (active)
same,normalized growth,"locus YNL128W, strain TEP1, hits give low values",0.194 (active)
same,normalized growth,[6],0.193 (active)
same,normalized growth,[7],0.175 (active)
same,normalized growth,[8],0.154 (active)
same,normalized growth,[9],0.173 (active)
same,normalized growth,[10],0.167 (active)
